# Measurements reported in the supplement of paper PMC3545927.
# The other results are listed elsewhere or left out. How many sequences the whole screen found active is unknown.
# Biological target: furin, P09958
# Experiment: furin cleavage Z-score vs untreated control; higher = more cleavage, active = 3.5 or more, inactive = 1 or less, 8 variable residues between constant flanks
# Experimental: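 Multiplexed peptide-cDNA fusion cleavage assay. 8-mer variable peptides flanked by constant Cys-Ala (N-term) and Ala-Gly-Asn-Ala-Ser-Ala-Ser-Ala (C-term) and conjugated to a cDNA oligonucleotide were bead-immobilised via the N-terminus. They were treated with purified furin at a 1:10 enzyme:substrate ratio in 50 mM HEPES pH 7.5, 1 mM CaCl2, 100 mM NaCl for 7.5, 15 or 30 min. Released cDNA was counted by next-generation sequencing, and log counts versus no-furin controls were lowess-adjusted and converted to robust Z-scores.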
# Chain of furin, P09958 (P09958 whole entry): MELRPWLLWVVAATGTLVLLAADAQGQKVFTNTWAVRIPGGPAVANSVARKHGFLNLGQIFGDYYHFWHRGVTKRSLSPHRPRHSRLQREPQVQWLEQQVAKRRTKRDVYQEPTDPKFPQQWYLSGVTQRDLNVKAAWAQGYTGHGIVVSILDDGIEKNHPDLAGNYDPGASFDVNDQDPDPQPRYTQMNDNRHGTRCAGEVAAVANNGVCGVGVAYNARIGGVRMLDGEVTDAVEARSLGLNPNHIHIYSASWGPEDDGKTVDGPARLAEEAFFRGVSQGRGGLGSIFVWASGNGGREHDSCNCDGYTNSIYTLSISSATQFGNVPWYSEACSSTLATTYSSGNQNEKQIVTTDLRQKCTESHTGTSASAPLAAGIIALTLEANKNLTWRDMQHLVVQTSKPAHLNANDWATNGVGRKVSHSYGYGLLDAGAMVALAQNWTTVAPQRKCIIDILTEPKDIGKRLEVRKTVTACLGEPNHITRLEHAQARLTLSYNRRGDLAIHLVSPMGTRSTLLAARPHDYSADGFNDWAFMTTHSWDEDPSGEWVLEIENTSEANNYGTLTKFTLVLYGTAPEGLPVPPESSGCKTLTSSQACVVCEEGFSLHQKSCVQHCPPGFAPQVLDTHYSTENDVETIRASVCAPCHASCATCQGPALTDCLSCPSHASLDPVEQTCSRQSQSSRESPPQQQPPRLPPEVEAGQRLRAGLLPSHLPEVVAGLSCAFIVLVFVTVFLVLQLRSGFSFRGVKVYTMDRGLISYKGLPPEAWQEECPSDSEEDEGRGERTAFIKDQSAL
Sequence,furin cleavage Z-score (7.5 min),furin cleavage Z-score (15 min),furin cleavage Z-score (30 min)
CAAGCAWYELAGNASASA [HC922],-0.796 (inactive),-1.42 (inactive),-1.58 (inactive)
CAKEMEECSQAGNASASA [HC1794],0.752 (inactive),0.717 (inactive),0.689 (inactive)
CAEVPCHRPLAGNASASA [HC2405],0.138 (inactive),-0.494 (inactive),0.866 (inactive)
CAREQRDICEAGNASASA [FS-2658],0.169 (inactive),0.317 (inactive),0.297 (inactive)
CAREQRDVERAGNASASA [FS-2485],1.98,3.86 (active),2.52
CAREQRSNGLAGNASASA [FS-3245],-0.772 (inactive),0.724 (inactive),1.43
CAKVIRHKRQAGNASASA [FS-681],12.7 (active),12.4 (active),9.91 (active)
CASVERIKRQAGNASASA [FS-303],12.4 (active),11.8 (active),10.6 (active)
CAKVIDTLTCAGNASASA [HC221],-1.35 (inactive),-0.249 (inactive),-0.555 (inactive)
CAKVTFDRLQAGNASASA [HC1396],-1.13 (inactive),-0.299 (inactive),-2.04 (inactive)
CASIERVKRQAGNASASA [FS-961],10.9 (active),11.9 (active),7.3 (active)
CADVCCSMSYAGNASASA [HC1991],-0.0698 (inactive),-0.573 (inactive),1.23
CATTDCSGSWAGNASASA [HC1871],-0.934 (inactive),-0.299 (inactive),-0.368 (inactive)
CAEWTTPCSGAGNASASA [HC1968],-0.833 (inactive),-0.0659 (inactive),0.694 (inactive)
CAVVCVSMSYAGNASASA [HC83],0.357 (inactive),0.79 (inactive),-0.758 (inactive)
CARRKRSAALAGNASASA [FS-2371],10.8 (active),11.7 (active),9.76 (active)
CARRGRSGGAAGNASASA [FS-2227],-0.325 (inactive),-0.173 (inactive),-0.877 (inactive)
CARNHRDAGAAGNASASA [FS-1756],1.3,0.109 (inactive),0.263 (inactive)
CARRKRSAGAAGNASASA [FS-1779],11.3 (active),10.7 (active),8.77 (active)
CARRKRKGSDAGNASASA [FS-2451],0.854 (inactive),2.01,1.02
CARKNRPAGAAGNASASA [FS-1729],-0.275 (inactive),-0.752 (inactive),-0.0808 (inactive)
CARAQRSAGAAGNASASA [FS-1994],0.322 (inactive),0.0646 (inactive),1.56
CARTKREAGAAGNASASA [FS-2189],10.6 (active),10.5 (active),7.02 (active)

Sequence,furin cleavage Z-score (7.5 min),furin cleavage Z-score (15 min),furin cleavage Z-score (30 min)
CARRKRHDIAAGNASASA [FS-3053],9.56 (active),8.72 (active),8.78 (active)
CASTPCSAALAGNASASA [HC2543],-1.2 (inactive),-0.501 (inactive),0.383 (inactive)
CAMEVCSQHLAGNASASA [HC1710],0.136 (inactive),0.13 (inactive),-0.0969 (inactive)
CAMEECAQHLAGNASASA [HC21],-0.625 (inactive),-0.0837 (inactive),-0.768 (inactive)
CATLHGPTPLAGNASASA [HC969],0.77 (inactive),0.336 (inactive),-0.402 (inactive)
CARRKRHISVAGNASASA [FS-3262],5.85 (active),5.59 (active),7.18 (active)
CARYHRDAGAAGNASASA [FS-1809],1.33,1.22,0.229 (inactive)
CARRQRRVPGAGNASASA [FS-3060],0.752 (inactive),1.27,2.47
CARYARKIEPAGNASASA [FS-2847],0.34 (inactive),1.98,2.59
CAEDEREISVAGNASASA [HC1292],0.521 (inactive),-0.358 (inactive),1.28
CARRKRRAPLAGNASASA [FS-2594],4.11 (active),6.31 (active),6.38 (active)
CARYARWAGAAGNASASA [FS-1808],3.25,3.55 (active),4.67 (active)
CAMEECQQHLAGNASASA [HC39],1.54,0.787 (inactive),2.55
CALALPQRAYAGNASASA [HC561],0.0304 (inactive),1.97,1.07
CAQVVTSTWVAGNASASA [HC2162],0.38 (inactive),0.0342 (inactive),0.112 (inactive)
CAEWVTSTWVAGNASASA [HC2168],0.00297 (inactive),0.984 (inactive),0.871 (inactive)
CAVVCCSISYAGNASASA [HC2044],0.197 (inactive),-0.41 (inactive),-0.348 (inactive)
CARKKRSTKKAGNASASA [FS-2270],5.56 (active),7.13 (active),6.85 (active)
CARKKRREEKAGNASASA [FS-1828],-0.326 (inactive),2.8,0.74 (inactive)
CARKKRYDRKAGNASASA [FS-2395],4.56 (active),7.7 (active),7.88 (active)
CARKKRADKKAGNASASA [FS-2961],5 (active),6.53 (active),5.44 (active)
CARKKRATHSAGNASASA [FS-2562],11.5 (active),12.2 (active),9.97 (active)
CARKKREKKKAGNASASA [FS-2964],-0.433 (inactive),-0.316 (inactive),0.927 (inactive)
